# In ChEMBL document CHEMBL4513149, “CO-ADD screening of MMV (CH) - MMV compounds” (2021):
# Results with a measured potency or affinity are listed apart.
# Columns and labels:
# [1] = test system: Klebsiella pneumoniae; settings: Concentration 20 uM; ASSAY_TEST Inhibition of Bacterial Growth; detection method Absorption (OD600); MEDIA CAMHB; plate type 384well; NBS; CORNING #3640; time 18 hr
# [2] = test system: Candida albicans; settings: 20 µM
# [3] = test system: Cryptococcus neoformans; settings: Concentration 20 uM; ASSAY_TEST Inhibition of Fungal Growth; detection method Resazurin; Absorption (OD600-OD570); plate type 384well; NBS; CORNING #3640
Structure (SMILES),Inhibition [1],Inhibition [2],Inhibition [3]
CN1CCN(c2nccc3[nH]c(-c4cccc(F)c4)cc23)CC1,12.23%,5.85%,5.1%
O=S(=O)(c1ccc(Cl)cc1)N1CCN(C(=S)NCc2ccco2)CC1,5.39%,4.22%,-0.21%
COc1ccc(Nc2ccccc2NC(=O)c2ccc(O)nc2)cc1,-2.41%,1.42%,-7.76%
CC(C)(C)C(=O)N(CCCCCCN1C[C@H](O)[C@@H](O)[C@H](O)[C@H]1CO)C1CCCCCC1,7.47%,0.83%,-2.01%
CC(C)NCC(=O)Nc1cccc(C(=O)Nc2cccc(C(F)(F)F)c2)c1,10.29%,3.29%,-11.79%
Cc1cc(Cl)c(S(=O)(=O)N2CCCC2)cc1OCC(=O)NC1CCCCC1,2.55%,9.11%,-9.39%
O=C(NCc1ccco1)N1CCN(Cc2ccc(Cl)s2)CC1,5.01%,2.08%,-2.89%
CC(C)=CCC/C(C)=C\CNCCNC1C2CC3CC(C2)CC1C3 (stereo not drawn),18.7%,2.31%,16.24%
CN1CCN(S(=O)(=O)c2ccc(-c3ccc4c(Nc5ncc(Cl)cn5)ccnc4c3)cc2)CC1,7.93%,4.17%,-3.42%
CCCCOC(=O)Nc1cc2nc(C3CCCCC3)[nH]c2cc1N1CCCC1,3.91%,3.13%,-8.19%
O=C(Nc1nc(-c2ccccn2)cs1)c1cncn1-c1ccccc1,11.31%,1.74%,-8.18%
COC(=O)c1cccc2oc(-c3cccc(OC)c3NC(=O)c3cc(-c4ccccc4)on3)nc12,13.16%,8.19%,-3.51%
COc1ccc(-c2cnc3ccc(N4CCCC4)nn23)cc1OC,12.07%,4.32%,-8.28%
O=C(C1CCN(c2nnnn2-c2ccccc2)CC1)N1CCc2ccccc2C1,12.73%,2.89%,-8.99%
Cc1noc(C)c1C(=O)N1CCCC(c2[nH]c3c(C)cccc3c2-c2ccncc2)C1 (stereo not drawn),18.77%,4.29%,-7.96%
COc1ccc(Cl)cc1NC(=O)CN(C)C(=O)c1cnn(-c2ccccc2)n1,9.17%,6.95%,-5.87%

Structure (SMILES),Inhibition [1],Inhibition [2],Inhibition [3]
CCOC(=O)c1cc(-c2csc(Nc3c(C)cc(C)cc3C)n2)on1,16.59%,2.27%,-12.46%
Cc1ccc(S(=O)(=O)n2cc(-c3ccnc(N)c3)c3cc(Br)cnc32)cc1,7.11%,37.1%,-2.21%
Cc1nc(-c2cccc(NCc3ccccc3)c2)[nH]c1C,18.74%,2.98%,-12.15%
O=C(Nc1c(O)cccc1-c1nc2c(C(=O)O)cccc2o1)c1cc(-c2ccccc2)on1,-9.4%,3.49%,-10.86%
CS(=O)(=O)Cc1nc2ccccc2oc1=O,16.91%,1.55%,-16.09%
CC(Oc1cccc(Cl)c1)C(=O)Nc1ccc2oc(-c3ccncc3)nc2c1 (stereo not drawn),9.56%,6.74%,-15%
CN(C)c1cc(NC(=O)Nc2ccccc2)c2ccccc2n1,-9.89%,5.61%,-2.57%
CC(C(=O)Nc1ccc2oc(-c3ccncc3)nc2c1)c1ccccc1 (stereo not drawn),10.68%,3.28%,-12.41%
Cc1ccc(S(=O)(=O)Nc2ccc(CN3CCN(C(=O)c4cccc(C#N)c4)CC3)cc2)cc1,10.93%,-0.01%,-7.61%
CNC(=O)C1Cc2ccccc2N1C(=O)Cc1ccc(F)cc1 (stereo not drawn),8.26%,3.31%,-12.98%
CC(=O)Nc1ccc(NC(=O)c2cc(-c3cc(Cl)ccc3O)n[nH]2)cc1,-16.31%,54.8%,0.66%
CC1=Nc2ccc(Cl)cc2C(c2ccccc2)N1CCNC(=O)CN(C)C (stereo not drawn),16.36%,1.95%,10.1%
COC(=O)C1=C(C)NC(C)=C(C(=O)OC(C)C)C1c1cccc2nonc12 (stereo not drawn) [ISRADIPINE],6.29%,4.19%,-10.15%
CC(C)C(Oc1cccc2ccccc12)C(=O)O (stereo not drawn),6.53%,8.4%,4.84%
O=C(NCc1ccoc1)N1CCN(Cc2ccc3c(c2)OCO3)CC1,7.21%,2.46%,10.58%
